This is an account of results in PMC4336329 (PLoS ONE, 2015).

Structures are written as SMILES. Screen size: about 310,000 compounds; about 14,000 (4.5%) showed an effect of 50% or more. The effect is printed as a negative number. The entries come from a sample that favours strong results as a whole.
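Note: peak tail current of the secondary pulse compared with the same well before compound.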

The target of this test is human ether-à-go-go-related gene (hERG) potassium channel (human, UniProt Q12809). Description: primary screen, population patch clamp on CHO cells stably expressing hERG; higher = less effect of the substance.
Chain of human ether-à-go-go-related gene (hERG) potassium channel (Q12809 whole entry, looked up): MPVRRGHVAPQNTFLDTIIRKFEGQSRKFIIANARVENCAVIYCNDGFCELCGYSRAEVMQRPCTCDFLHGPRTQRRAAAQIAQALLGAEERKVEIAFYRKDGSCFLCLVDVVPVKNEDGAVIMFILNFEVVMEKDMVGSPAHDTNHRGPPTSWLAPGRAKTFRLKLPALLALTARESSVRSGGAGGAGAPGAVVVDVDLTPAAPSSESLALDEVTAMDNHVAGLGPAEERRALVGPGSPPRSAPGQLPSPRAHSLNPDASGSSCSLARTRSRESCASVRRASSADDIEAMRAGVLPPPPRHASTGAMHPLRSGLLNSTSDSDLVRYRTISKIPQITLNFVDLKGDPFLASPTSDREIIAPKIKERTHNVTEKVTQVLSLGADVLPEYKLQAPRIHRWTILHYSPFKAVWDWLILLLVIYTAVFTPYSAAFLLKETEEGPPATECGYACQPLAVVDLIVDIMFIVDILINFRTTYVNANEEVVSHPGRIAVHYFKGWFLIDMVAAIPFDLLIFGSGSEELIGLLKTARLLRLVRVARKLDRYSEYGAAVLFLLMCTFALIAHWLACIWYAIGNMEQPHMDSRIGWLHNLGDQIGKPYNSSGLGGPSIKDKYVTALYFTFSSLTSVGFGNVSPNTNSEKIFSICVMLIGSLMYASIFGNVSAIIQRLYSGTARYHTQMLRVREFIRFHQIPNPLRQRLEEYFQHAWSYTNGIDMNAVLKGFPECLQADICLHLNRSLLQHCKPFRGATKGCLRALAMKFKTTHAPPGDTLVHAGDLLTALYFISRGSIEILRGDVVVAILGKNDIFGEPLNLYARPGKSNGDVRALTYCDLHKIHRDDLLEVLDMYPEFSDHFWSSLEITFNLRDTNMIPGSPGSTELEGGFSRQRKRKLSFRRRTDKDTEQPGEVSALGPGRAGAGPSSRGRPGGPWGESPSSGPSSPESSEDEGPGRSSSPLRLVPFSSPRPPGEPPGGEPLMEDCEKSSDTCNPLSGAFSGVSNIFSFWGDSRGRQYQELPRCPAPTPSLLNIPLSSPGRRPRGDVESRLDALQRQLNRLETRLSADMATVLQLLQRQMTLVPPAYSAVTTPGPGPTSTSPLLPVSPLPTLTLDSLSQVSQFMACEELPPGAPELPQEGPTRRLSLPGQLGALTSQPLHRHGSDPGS
For `COCC1CCCN(Cc2cn[nH]c2-c2cc3ccccc3o2)C1` (stereo not shown), the “hERG current change (%, negative = inhibition) at 10uM” value was -47.5%.

Consider `CCOc1cc(C(c2c(C)[nH][nH]c2=O)c2c(C)[nH][nH]c2=O)ccc1OC(=O)c1cccc([N+](=O)[O-])c1`, for which the “hERG current change (%, negative = inhibition) at 10uM” value was found to be -4.87%.

For the molecule `COc1ccc(C(=O)Nc2ccccn2)cc1S(=O)(=O)N1CCOCC1`, the “hERG current change (%, negative = inhibition) at 10uM” value turned out to be -8.04%. Under `CCOc1ccc(/C=N/NC(=O)c2ccc(F)cc2)cc1CN1CC2CC(C1)c1cccc(=O)n1C2` (stereo not shown) stands -53.3%.

As for `O=C(CN1CCN(S(=O)(=O)c2ccc(F)cc2)CC1)Nc1ccccc1F`, the “hERG current change (%, negative = inhibition) at 10uM” value is -56.1%. With `Cc1ccc2[nH]c3c(=O)n(CCCN4CCOCC4)cnc3c2c1` the figure was -17.8%; with `Cc1cc(C)cc(NS(=O)(=O)c2ccc(NC(=O)C3CCCCC3C(=O)O)cc2)c1` (stereo not shown), 2.18%. On to `OCC1(Cc2ccc(F)cc2)CCCN(Cc2ccc(F)cc2Cl)C1` (stereo not shown), for which the “hERG current change (%, negative = inhibition) at 10uM” value was found to be -2.59%. With `CCOC(=O)CC(NC(=O)C1c2ccccc2Oc2ccccc21)c1ccc(C)cc1` (stereo not shown) the figure was 5.66%; with `CCOC(=O)c1cnc2cc(C)nn2c1-c1ccccc1`, 3.92%. With `O=C(O)CN1C(=O)C2C3C=CC(C2C1=O)C1C(=O)N(CC(=O)O)C(=O)C31` (stereo not shown) the figure was 21.8%; with `CCN(CC(=O)Nc1c(F)cccc1F)C(=O)c1ccc(N2C(=O)c3ccccc3C2=O)cc1`, 1.38%; with `Cc1ccccc1NCC(=O)N/N=C/c1c(C)c(C(=O)c2ccc(Cl)cc2)n2ccccc12`, -4.11%. In the case of `Cc1nn(Cc2ccccc2)c(C)c1NC(=O)CCCn1nc(C)c([N+](=O)[O-])c1C`, the “hERG current change (%, negative = inhibition) at 10uM” value is reported as -16.3%. Turning to `CCN(CC)c1ccc(C(=O)c2ccccc2C(=O)O)c(O)c1`, the “hERG current change (%, negative = inhibition) at 10uM” value was 3.8%. Under `Cc1cc(OCC(=O)N2CCC(C(N)=O)CC2)c2c(C)cc(=O)oc2c1` stands 15.6%. In the case of `CC(=O)N1CC[n+]2c(-c3ccc(Cl)cc3)csc21.[Br-]`, the “hERG current change (%, negative = inhibition) at 10uM” value was -1.19%. With `COc1ccc(C(=O)NCC(C)NC(=O)c2ccc(OC)c(Br)c2)cc1Br` (stereo not shown), the “hERG current change (%, negative = inhibition) at 10uM” value is 4.83%. On to `CCOc1ccc(-c2cc(C)[n+](CCN3CCOCC3)c(-c3ccc(OCC)cc3)c2)cc1.[O-][Cl+3]([O-])([O-])[O-]`, for which the “hERG current change (%, negative = inhibition) at 10uM” value is reported as -41.4%. Under `Cc1nc(SCC(=O)c2ccc(F)cc2)c([N+](=O)[O-])[nH]1` stands 27.3%; under `CCOC(=O)c1cnc2nc(NCc3ccc(OCc4ccccc4)cc3)[nH]n2c1=O`, 5.06%. With `CCOC(=O)c1cc2c(=O)n3ccccc3nc2n(Cc2ccco2)c1=NC(=O)c1cccc(OC)c1` the figure was -43.8%; with `CC1CCCCN1S(=O)(=O)c1ccc(C(=O)N(CCCN(C)C)c2nc3cc4c(cc3s2)OCO4)cc1.Cl` (stereo not shown), -81.1%; with `COc1ccccc1NC(=O)CSc1nnc(C)n1Cc1ccccc1`, -34.5%.

In the case of `O=C(NCC1CC1)Nc1ccc(Cl)cc1`, the “hERG current change (%, negative = inhibition) at 10uM” value was 17.7%. Under `C=CCN1C(=O)c2ccc(C(=O)N3CCN(S(=O)(=O)c4cccc(Cl)c4)CC3)cc2C1=O` stands -14.8%. With `Cc1ccc(CNS(=O)(=O)c2cc(F)ccc2CN2C(=O)c3cccnc3C2=O)o1` the figure was -9.97%.

Regarding `COC(=O)COc1ccc2c(=O)c(-c3ccccc3OC)coc2c1`, the “hERG current change (%, negative = inhibition) at 10uM” value is on record as 10.2%. With `Cc1cccc(C(=O)NCCN2CCOCC2)c1[N+](=O)[O-]` the figure was 4.8%. With `COc1cccc(CN(C)C(=O)Nc2cccc(C(F)(F)F)c2)c1OC` the figure was -4.73%; with `CCN1CCN(S(=O)(=O)c2ccc(C)c([N+](=O)[O-])c2)CC1`, -0.352%; with `CCCCc1ccc(NC(=O)CSc2nc(=O)n(CCN(CC)CC)c3c2CCC3)cc1`, -65.8%. Under `Cc1ccccc1OCC(=O)Nc1cc(S(=O)(=O)N2CCCCC2)ccc1N1CCN(C)CC1` stands -28.3%; under `COc1cccc(OCCCCN2CC(C)OC(C)C2)c1.O=C(O)C(=O)O` (stereo not shown), -4.73%. In the case of `Cc1cccc(NC(=O)CN(c2ccc(C(C)C)cc2)S(=O)(=O)c2c(C)nn(C)c2C)n1`, the “hERG current change (%, negative = inhibition) at 10uM” value was -12.2%. Under `O=C(NCCN1CCOCC1)c1ccc([N+](=O)[O-])cc1[N+](=O)[O-]` stands -0.151%. Take `CN(Cc1ccccc1)c1nc2c(c(=O)n(C)c(=O)n2C)n1CCSc1ncccn1`: the “hERG current change (%, negative = inhibition) at 10uM” value stood at -13.7%. `O=C(NCc1ccccc1Cl)C1CCN(S(=O)(=O)c2ccc(-n3cnnn3)cc2)CC1`: the “hERG current change (%, negative = inhibition) at 10uM” value is -27.3%. Under `O=C(O)c1ccc(N2C(=O)CC(N3CCC(c4nc5ccccc5[nH]4)CC3)C2=O)cc1` (stereo not shown) stands 4.95%. As for `COc1ccc(C(=O)CSc2ccc(-c3ccco3)nn2)cc1`, the “hERG current change (%, negative = inhibition) at 10uM” value was -78.1%. With `Cc1cccc(N=c2oc3cc(O)ccc3cc2C(N)=O)c1` the figure was -17.3%. Under `COc1ccc(CCn2nnnc2C(C(C)C)N2CCN(c3ncccn3)CC2)cc1OC` (stereo not shown) stands -5.93%; under `CCOC(=O)c1c(C)n(C)c2cc(Br)c(O)c(O)c12`, 8.12%. In the case of `CCCn1cnc2cc(NCc3ccc(Br)cc3)ccc21`, the “hERG current change (%, negative = inhibition) at 10uM” value is -73.9%. Under `CCCNS(=O)(=O)c1ccc(CCC(=O)N2CCN(CC)CC2)cc1` stands -1.72%. Take `Cc1nn(C)c(Cl)c1CN1CCCC(CO)(Cc2ccccc2)C1` (stereo not shown): the “hERG current change (%, negative = inhibition) at 10uM” value was -6.66%. With `Cc1ccccc1Cn1cc(/C=N/n2cnnc2)c2ccccc21` the figure was 14.8%; with `O=C1CC(N2CCN(S(=O)(=O)c3ccccc3)CC2)C(=O)N1c1ccccc1` (stereo not shown), 1.87%. `CC1CCCN(CCCNC(=O)CN2C(=O)CSc3ccc(S(=O)(=O)N4CCOCC4)cc32)C1` (stereo not shown): the “hERG current change (%, negative = inhibition) at 10uM” value turned out to be 19.5%. As to `COCCN1CCC(CNCc2cn[nH]c2-c2ccc(C)c(C)c2)C1` (stereo not shown), the “hERG current change (%, negative = inhibition) at 10uM” value turned out to be -3.39%. Consider `CCOC(=O)C1(Cc2cccc(OC)c2)CCN(Cc2cnc(C)s2)CC1`, for which the “hERG current change (%, negative = inhibition) at 10uM” value is given as -12.2%.

Take `O=C(COc1ccc(Cl)cc1Cl)N1CCN(C(=O)c2ccco2)CC1`: the “hERG current change (%, negative = inhibition) at 10uM” value is listed as 20.6%. Regarding `CCCCNC(=O)Cn1nc(-c2ccc(C)cc2)ccc1=O`, the “hERG current change (%, negative = inhibition) at 10uM” value is recorded as -1.13%. As to `O=C(c1cccc(S(=O)(=O)N2CCCCC2)c1)N1CCN(c2ccccc2)CC1`, the “hERG current change (%, negative = inhibition) at 10uM” value is given as -73.1%. Under `N#C/C(=C\c1cccc([N+](=O)[O-])c1)C(=O)NCc1cccnc1` stands -50.8%; under `O=C(CCN1CCOCC1)N1CCCC(Nc2ccc(F)cc2)C1` (stereo not shown), 13.7%; under `CCOc1ccc(C(=O)NCC(=O)OCc2cc([N+](=O)[O-])cc3c2OCOC3)cc1OCC`, -12%. With `COc1ccc(-c2noc(CCC(=O)NCCN(C)Cc3ccccc3)n2)cc1` the figure was -30.5%; with `N#Cc1nc(-c2ccccc2Cl)oc1N1CCN(C(=O)c2ccco2)CC1`, -9.47%; with `COc1ccc(-c2c[n+]3c4n2CCCCC4=C(c2ccccc2)C3)cc1.[Br-]`, -75.1%. As for `CCC(=O)c1ccc2c(c1)OCCO2`, the “hERG current change (%, negative = inhibition) at 10uM” value is given as 3.36%. With `COc1cc2nc(Nc3ccc(C)c(Cl)c3)nc(N)c2cc1OC.Cl` the figure was 4.1%. For `COc1cc(/C=N/NC(=O)CCN2CCN(C(c3ccccc3)c3ccccc3)CC2)ccc1O`, the “hERG current change (%, negative = inhibition) at 10uM” value was -78.7%. On to `Cc1nnc(SCC(=O)Nc2nccs2)n(N)c1=O`, for which the “hERG current change (%, negative = inhibition) at 10uM” value was 19.4%. With `COc1ccc(C(=O)NC2CCN(C(=S)NCc3ccco3)CC2)cc1` the figure was -29.6%; with `O=C(c1ccccc1)N1CCN(c2ccc(NCc3ccc4c(c3)OCO4)cc2)CC1`, -12.2%; with `COc1ccc(NC(=O)CNc2cc(S(=O)(=O)N3CCOCC3)ccc2NCC2CCCO2)cc1` (stereo not shown), -18.3%. Under `COc1cc(/C=C/c2ccc(O)cc2)cc(OC)c1` stands -2.2%. As for `CN1CCN(CCOc2ccc(-c3ccccc3)cc2)CC1.Cl`, the “hERG current change (%, negative = inhibition) at 10uM” value was -56.3%.

As for `O=C(Nc1cccc(F)c1)Nc1ccnn1C1CCN(C(=O)c2ccccn2)CC1`, the “hERG current change (%, negative = inhibition) at 10uM” value turned out to be 14.2%. In the case of `CCOc1cccc(OCCOCCOc2ccccc2C(C)=O)c1`, the “hERG current change (%, negative = inhibition) at 10uM” value is -7.23%. `Cn1c(-c2cccc([N+](=O)[O-])c2)cnc1NCc1cccc([N+](=O)[O-])c1.O=C(O)C(=O)O`: the “hERG current change (%, negative = inhibition) at 10uM” value is recorded as -77.8%. Turning to `COC(=O)c1cc(S(=O)(=O)N2CCN(c3ccc([N+](=O)[O-])cc3)CC2)c[nH]1`, the “hERG current change (%, negative = inhibition) at 10uM” value is reported as -53.9%. Under `CC(=O)c1ccc(OCC(C)Oc2ccc(C#N)cc2)cc1` (stereo not shown) stands -62.8%. As for `CCOC(=O)c1ccc(NC(=O)CN2C(=O)C(C)SC(C)C2=O)cc1` (stereo not shown), the “hERG current change (%, negative = inhibition) at 10uM” value is given as 8.95%. With `CC(=O)NCCC(=O)N1CCCC(C(=O)c2ccc3c4c(cccc24)CC3)C1` (stereo not shown) the figure was -18.5%.

As to `CC1CCN(C(=O)C2CCCCN2S(=O)(=O)c2cccc([N+](=O)[O-])c2)CC1` (stereo not shown), the “hERG current change (%, negative = inhibition) at 10uM” value is 1.35%.

Consider `COc1cc(C(=O)O)cc(NC(=O)c2cccs2)c1OC`, for which the “hERG current change (%, negative = inhibition) at 10uM” value is given as 13%.

On to `CC1CCN(CCCOc2ccc(Cl)cc2Br)CC1`, for which the “hERG current change (%, negative = inhibition) at 10uM” value is -76.3%. On to `COc1cc(C(=O)NCc2nnc(SCC(=O)N3CCOCC3)o2)cc(OC)c1OC`, for which the “hERG current change (%, negative = inhibition) at 10uM” value was 17.2%. With `Cn1c(SCC(=O)Nc2ccc(Cl)cn2)nnc1C1CC1` the figure was -3.25%. For `O=C(c1ccco1)N1CCN(C(c2ccc(Cl)cc2)c2nnnn2CC2CCCO2)CC1` (stereo not shown), the “hERG current change (%, negative = inhibition) at 10uM” value is -22.1%. With `C=C(C)Cn1c(=O)c2c(nc3n2CCCN3CCc2ccccc2)n(C)c1=O` the figure was -73.3%; with `COC(=O)c1cc(S(=O)(=O)N2CCN(c3ccc(F)cc3)CC2)c[nH]1`, 16.9%; with `C/C(=N\NC(=O)CN1CCN(Cc2ccccc2)CC1)c1cccs1`, -50.9%. Turning to `COc1ccc(C(=O)NN/C(C)=C/C(=O)c2ccccc2)cc1`, the “hERG current change (%, negative = inhibition) at 10uM” value was 4.41%. Under `O=C(CCS(=O)(=O)c1ccccc1)Nc1nc2c(s1)CCCC2` stands 0.42%; under `Cc1ccc(S(=O)(=O)c2cnc(-c3ccccc3)nc2N2CCN(C)CC2)cc1`, -49.1%; under `CN1CCN(C(c2ccc(Cl)cc2)c2cc(Cl)c3cccnc3c2O)CC1` (stereo not shown), 7.12%. In the case of `CCc1ccccc1NC(=O)Cn1nc(C(F)(F)F)c2c1CCC2`, the “hERG current change (%, negative = inhibition) at 10uM” value is given as 7.74%. With `Cc1cc(C(=O)CN2CCN(CC(=O)Nc3cccc(F)c3)CC2)c(C)n1C1CC1` the figure was -56.2%.
